According to PubChem BioAssay:
Active and inactive are the calls of the source.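 The calls were made as follows, unless noted: active = inhibition of the reporter signal at or above 50%; inactive = inhibition below 50%.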

Assays:
[1] = inhibitors of TNFa-induced NFkB p65 translocation, primary screen, imaging, HUVEC, MLSMR starter and 10KST1 sets (AID 438;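 active = inhibition above 20% together with a positive visual image hit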;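 also: compound added about 3h40 before a 20 min TNFalpha stimulation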;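 as to inhibition: signal is the nuclear over cytoplasmic p65 intensity ratio per well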); settings: HUVEC TNFa-induced p65 nuclear translocation; cell count: measured here: nuclei count (cytotoxicity indicator), at 2.08 µM; inhibition: at 2 µM, stronger effect = higher value, 0% TNFa-plus-vehicle, 100% no-TNFa wells
[2] = reduction of polyQ htt aggregates in cells – imaging, exon1htt(103Q)mCFP cells, high-content imaging, primary screen (AID 483;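 active = visual image review flags a hit and inhibition of aggregation exceeds 20%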;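 also: compound exposure lasted 3 days before fixation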;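 as to nuclei count: percent of the per-plate median nuclei count of sample wells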); settings: exon1htt(103Q)mCFP cell line, aggregate imaging, at 2 µM; inhibition of aggregation: stronger effect = higher value; nuclei count: measured here: cell count, toxicity
[3] = endothelial E-selectin expression blockers – imaging, HUVEC, immunofluorescence, MLSMR starter and 10KST1 sets, primary screen (AID 487;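 active = visually confirmed hit in the image check and inhibition above 20%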;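 as to inhibition: signal is fraction of cell area covered by stained E-selectin grains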;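 as to nuclei count: 100% = median nuclei count of all wells on the same plate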); settings: HUVEC TNFalpha-induced E-selectin immunofluorescence imaging, at 2 µM; inhibition: stronger effect = higher value; nuclei count: measured here: cell number, toxicity
[4] = biological target: Voltage-gated potassium channel subunit beta-2 (Rattus norvegicus) (UniProt P62483); assay: inhibitors of rat Kvbeta2 reductase activity – biochemical, NADPH fluorescence, primary screen (AID 622;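 active = fluorescence slope higher than the sample average by over 3 SD, cut at about -0.22 in these data, passing the limit was not always enough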;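 also: slope of raw intensity against log time taken from 70 to 1610 s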); settings: recombinant KvBeta, 4-cyanobenzaldehyde reduction, at 10 µM, stronger effect = higher value
Sequence of Voltage-gated potassium channel subunit beta-2 (Rattus norvegicus) (P62483 whole entry, looked up): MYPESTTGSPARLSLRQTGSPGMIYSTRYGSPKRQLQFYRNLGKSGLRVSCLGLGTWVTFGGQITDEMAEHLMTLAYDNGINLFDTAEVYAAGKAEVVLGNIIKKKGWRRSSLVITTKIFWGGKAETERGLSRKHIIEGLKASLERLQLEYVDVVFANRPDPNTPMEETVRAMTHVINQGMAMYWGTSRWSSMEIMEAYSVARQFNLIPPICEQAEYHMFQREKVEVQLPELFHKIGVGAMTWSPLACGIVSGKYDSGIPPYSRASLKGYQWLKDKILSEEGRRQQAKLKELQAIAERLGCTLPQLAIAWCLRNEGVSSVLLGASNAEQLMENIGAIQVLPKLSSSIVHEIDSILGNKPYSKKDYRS

[5] = biological target: Voltage-gated potassium channel subunit beta-2 (Rattus norvegicus) (UniProt P62483); assay: enhancers of rat Kvbeta2 NADPH turnover – biochemical, NADPH fluorescence, primary screen (AID 623;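 active = NADPH fluorescence slope more negative than the mean of all samples by about 3 SD, 99.7% confidence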;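 also: fluorescence intensity change per second fitted from 20 to 320 s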); settings: Recombinant KvBeta, NADPH fluorescence decrease slope, 10 min; at 10 µM; stronger effect = lower value
[6] = biological target: Alpha-2C adrenergic receptor (Homo sapiens) (UniProt P18825); assay: compounds altering alpha2C-coupled GIRK flux – cell-based, HEK293 alpha2C/GIRK1/2, thallium flux, primary screen (AID 624;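 active = fluorescence slope after compound addition differing from the mean of all screened samples at 99.7% confidence, in either direction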;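 also: slope of fluorescence ratio to pre-addition baseline per second over 15 to 24 s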); settings: thallium flux BTC fluorescence, at 10 µM, actives lie on both sides
Sequence of Alpha-2C adrenergic receptor (Homo sapiens) (P18825 whole entry, looked up): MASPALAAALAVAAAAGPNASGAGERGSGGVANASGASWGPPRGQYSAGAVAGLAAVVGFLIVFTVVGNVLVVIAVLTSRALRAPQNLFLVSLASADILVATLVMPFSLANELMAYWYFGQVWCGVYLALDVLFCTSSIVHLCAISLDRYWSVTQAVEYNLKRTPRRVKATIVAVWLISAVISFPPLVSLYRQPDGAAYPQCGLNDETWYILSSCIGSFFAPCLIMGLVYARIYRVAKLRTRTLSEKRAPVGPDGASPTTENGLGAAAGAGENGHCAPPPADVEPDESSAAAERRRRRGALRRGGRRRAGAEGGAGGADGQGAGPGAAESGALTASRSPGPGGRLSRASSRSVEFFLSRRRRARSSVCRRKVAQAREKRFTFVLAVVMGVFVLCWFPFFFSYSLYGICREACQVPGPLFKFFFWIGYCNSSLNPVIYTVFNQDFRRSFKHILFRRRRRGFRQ

[7] = blockers of RIG-like receptor reporter activation – cell-based, Sendai virus stimulus, luciferase, 10K MLSCN set, TLR/RLR signaling modifier project, primary screen (AID 602276;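 active = inhibition at or above 50% at 10 µM; inactive = inhibition below 50%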;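 also: firefly luciferase from ISG56 promoter only with Renilla not read in this screen; 0% = Sendai virus plus DMSO and 100% = medium plus DMSO without virus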); settings: HEK293 RL24 IRF3 luciferase reporter, at 10 µM, stronger effect = higher value
[8] = TLR3 IRF3 reporter activation blockers – cell-based, poly I:C stimulus, luciferase, 10K MLSCN set, primary screen (AID 602277); settings: HEK293-TLR3 RL24 IRF3 luciferase reporter, at 10 µM, stronger effect = higher value

| SMILES | cell count [1] | inhibition [1] | inhibition of aggregation [2] | nuclei count [2] [%] | inhibition [3] | nuclei count [3] [%] | fluorescence slope [4] | NADPH fluorescence slope [5] | slope [6] | inhibition [7] | inhibition [8] |
| --- | --- | --- | --- | --- | --- | --- | --- | --- | --- | --- | --- |
| O=C(CN1CCN(c2nc(-c3ccc(F)cc3)cs2)CC1)NCc1ccc2c(c1)OCO2 | 491 | 9.9% (inactive) | 5.2% (inactive) | 108 | -34.5% (inactive) | 107 | -0.582 (inactive) | -2.2e-05 (inactive) | 0.00522 (inactive) | 16.7% (inactive) | 17.8% (inactive) |
| CCC(=O)Nc1cc2nn(-c3ccccc3)nc2cc1Cl | 442 | -2.1% (inactive) | 7.1% (inactive) | 105 | -94.2% (inactive) | 255 | -0.413 (inactive) | -5.9e-07 (inactive) | 0.00584 (inactive) | -10.5% (inactive) | -46.9% (inactive) |
| CN(CCNS(=O)(=O)c1ccc2c(c1)oc(=O)n2C)Cc1ccccc1 | 739 | -6.7% (inactive) | -7.2% (inactive) | 95.2 | -65.3% (inactive) | 119 | -0.604 (inactive) | -4.2e-05 (inactive) | 0.0075 (inactive) | 9.41% (inactive) | 39.8% (inactive) |
| CCN1CCCC1CN=Cc1c(O)n(-c2ccccc2)c(=O)c2ccccc12 (stereo not drawn) | 609 | -0.3% (inactive) | -8.1% (inactive) | 109 | -12.1% (inactive) | 97.6 | -0.598 (inactive) | -2e-05 (inactive) | 0.00513 (inactive) | -6.81% (inactive) | 16.9% (inactive) |
| O=C(c1ccco1)N1CCN(C(=O)c2cc3c(s2)-c2ccccc2OC3)CC1 | 684 | -5% (inactive) | -23% (inactive) | 131 | 4.9% (inactive) | 102 | -0.0429 (inactive) | 3.2e-05 (inactive) | 0.00801 (inactive) | -15% (inactive) | -25.8% (inactive) |
| COC(=O)c1ccccc1NC(=O)N1CCCC1 | 380 | -0.9% (inactive) | 0.5% (inactive) | 99.5 | -45.5% (inactive) | 115 | -0.434 (inactive) | -3.7e-06 (inactive) | 0.00581 (inactive) | -4.5% (inactive) | 0.116% (inactive) |
| CCOc1ccc(NC(=O)CSc2nnc(COc3c(C)cccc3C)o2)cc1 | 577 | 7.3% (inactive) | -15% (inactive) | 116 | -13.1% (inactive) | 115 | -0.567 (inactive) | -1.4e-05 (inactive) | 0.00747 (inactive) | 6.58% (inactive) | 30.3% (inactive) |
| COC(=O)c1ccc(NC(=O)C2CC(=O)N(c3cc(C)ccc3C)C2)cc1 (stereo not drawn) | 504 | 6.6% (inactive) | 8.1% (inactive) | 92.6 | -29.9% (inactive) | 95.1 | -0.587 (inactive) | -9.6e-06 (inactive) | 0.00549 (inactive) | -15.3% (inactive) | -26.3% (inactive) |
